Calls of active or inactive are those of the source. How the source made its calls: active means hit-call score of the fitted dose curve at least 0.9, where 1 is the maximum; inactive means score below 0.9.
Tests used:
Settings in all cases: mRNA level, 48 h; actives raise or lower the signal
[1] = read-out: Heat shock 70 kDa protein 1 (HSPA1A), gene 3303; test: LTEA_HepaRG_HSPA1A: Life Technologies and Expression Analysis (LTEA) Assay for Heat shock 70 kDa protein 1 (HSPA1A) using HepaRG (AID 2283502)
Method in brief: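 Differentiated human HepaRG cells in serum-free induction medium were exposed in duplicate for 48 h to eight concentrations (top 100 uM, half-log steps, 0.5% DMSO). HSPA1A mRNA was quantified by qRT-PCR, normalized to ACTB, GAPDH and POLR2A, and fitted bidirectionally against DMSO.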

[2] = read-out: Hypoxia-inducible factor 1-alpha (Homo sapiens) (UniProt Q16665); test: LTEA_HepaRG_HIF1A: Life Technologies and Expression Analysis (LTEA) Assay for Hypoxia-inducible factor 1 (HIF1A) Trancription factor using HepaRG (AID 2283503)
Method in brief: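 HepaRG, 48 h exposure, 8-pt half-log series from 100 uM, 0.5% DMSO vehicle, duplicates. Readout: HIF1A transcript by qRT-PCR (Fluidigm array), housekeeping-normalised. Bidirectional curve fit vs DMSO baseline.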

[3] = read-out: 3-Hydroxy-3-Methylglutaryl-CoA Synthase 2 (HMGCS2), HMGCS2 (gene 3158); test: LTEA_HepaRG_HMGCS2: Life Technologies and Expression Analysis (LTEA) Assay for 3-Hydroxy-3-Methylglutaryl-CoA Synthase 2 (HMGCS2) using HepaRG (AID 2283504)
Method in brief: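 Human HepaRG cells in serum-free induction medium were exposed in duplicate for 48 h to 8-point half-log series from 100 uM top in 0.5% DMSO. HMGCS2 mRNA measured by TaqMan qRT-PCR, normalised to ACTB, GAPDH, POLR2A; bidirectional fit versus DMSO.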

[4] = read-out: HGF (gene 3082); test: LTEA_HepaRG_HGF: Life Technologies and Expression Analysis (LTEA) Assay for Hepatocyte Growth Facto (HGF) using HepaRG (AID 2283505)
Method in brief: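 Differentiated HepaRG cells in serum-free induction medium exposed 48 h in duplicate, 8 half-log concentrations from 100 uM in 0.5% DMSO. HGF mRNA by qRT-PCR, normalised to ACTB, GAPDH, POLR2A; bidirectional fitting.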

[5] = read-out: Insulin Like Growth Factor 1 (IGF1), IGF1 (gene 3479); test: LTEA_HepaRG_IGF1: Life Technologies and Expression Analysis (LTEA) Assay for Insulin Like Growth Factor 1 (IGF1) using HepaRG (AID 2283506)
Method in brief: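 Differentiated human HepaRG cells were dosed for 48 h in serum-free induction medium with 0.5% DMSO, eight half-log concentrations up to 100 uM, in duplicate. IGF1 mRNA was quantified by qRT-PCR normalized to ACTB, GAPDH, POLR2A; bidirectional fitting versus DMSO.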

[6] = read-out: Intercellular Adhesion Molecule 1 (ICAM1), ICAM1 (gene 3383); test: LTEA_HepaRG_ICAM1: Life Technologies and Expression Analysis (LTEA) Assay for Intercellular Adhesion Molecule 1 (ICAM1) using HepaRG (AID 2283507)
Method in brief: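 Differentiated human HepaRG cells in serum-free induction medium exposed 48 h in duplicate to 8 half-log concentrations (top 100 uM, 0.5% DMSO). ICAM1 mRNA quantified by TaqMan qRT-PCR, normalized to ACTB, GAPDH and POLR2A; bidirectional fitting versus DMSO.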

[7] = read-out: Insulin-like growth factor-binding protein 1 (IGFBP1), IGFBP1 (gene 3484); test: LTEA_HepaRG_IGFBP1: Life Technologies and Expression Analysis (LTEA) Assay for Insulin-like growth factor-binding protein 1 (IGFBP1) using HepaRG (AID 2283508)
Method in brief: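 HepaRG cells, plated 48 h then switched to serum-free induction medium, exposed in duplicate for 48 h to 8-point half-log series from 100 uM in 0.5% DMSO. mRNA measured by qRT-PCR, normalized to ACTB/GAPDH/POLR2A; bidirectional fit versus DMSO.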

[8] = read-out: Interleukin 6 Receptor (IL6R), IL6R (gene 3570); test: LTEA_HepaRG_IL6R: Life Technologies and Expression Analysis (LTEA) Assay for Interleukin 6 Receptor (IL6R) using HepaRG (AID 2283510);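 on AC50: TaqMan qRT-PCR signal normalized to ACTB GAPDH and POLR2A housekeeping genes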
Method in brief: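 Differentiated human HepaRG cells, plated 48 h then switched to serum-free induction medium, were dosed in duplicate for 48 h at eight half-log concentrations up to 100 uM in 0.5% DMSO. IL6R mRNA quantified by qRT-PCR, normalized to ACTB/GAPDH/POLR2A; bidirectional fit versus DMSO.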

[9] = read-out: Keratin 19 (KRT19), KRT19 (gene 3880); test: LTEA_HepaRG_KRT19: Life Technologies and Expression Analysis (LTEA) Assay for Keratin 19 (KRT19) using HepaRG (AID 2283512)
Method in brief: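 Differentiated HepaRG cells in serum-free induction medium, exposed 48 h in duplicate to 8 half-log concentrations up to 100 uM in 0.5% DMSO. KRT19 mRNA by qRT-PCR, normalized to ACTB, GAPDH, POLR2A; bidirectional fit vs DMSO.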

[10] = read-out: JUN Transcription Factor, JUN (gene 3725); test: LTEA_HepaRG_JUN: Life Technologies and Expression Analysis (LTEA) Assay for JUN Transcription Factor using HepaRG (AID 2283513)
Method in brief: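 Differentiated HepaRG cells were exposed to chemicals for 48 h in serum-free induction medium, 8 concentrations from 100 uM in half-log steps, 0.5% DMSO vehicle, in duplicate. JUN mRNA was quantified by TaqMan qRT-PCR, normalized to ACTB, GAPDH, POLR2A.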

[11] = read-out: Lipase C (LIPC), LIPC (gene 3990); test: LTEA_HepaRG_LIPC: Life Technologies and Expression Analysis (LTEA) Assay for Lipase C (LIPC) using HepaRG (AID 2283514)
Method in brief: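 Read-out is LIPC transcript level by TaqMan qRT-PCR, normalized to three housekeeping genes, after 48 h chemical treatment of human HepaRG liver cells. Curves span eight concentrations topping at 100 uM; activity in either direction scored relative to 0.5% DMSO.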

[12] = read-out: Lipoprotein lipase (LPL), LPL (gene 4023); test: LTEA_HepaRG_LPL: Life Technologies and Expression Analysis (LTEA) Assay for Lipoprotein lipase (LPL) using HepaRG (AID 2283515)
Method in brief: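 Read-out is LPL transcript level by qRT-PCR, normalized to three housekeeping genes and fitted bidirectionally against the DMSO control. Human HepaRG cells received chemicals for 48 h at up to 100 uM.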

[13] = read-out: MicroRNA 122 (MIR122), gene 406906; test: LTEA_HepaRG_MIR122: Life Technologies and Expression Analysis (LTEA) Assay for MicroRNA 122 (MIR122) using HepaRG (AID 2283516); further: the transcript read is the microRNA miR-122
Method in brief: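 Differentiated human HepaRG cells were exposed 48 h in serum-free induction medium to eight half-log concentrations (top 100 uM, 0.5% DMSO). Transcript level was measured by TaqMan qRT-PCR, normalized to ACTB, GAPDH and POLR2A, and fitted bidirectionally versus DMSO.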

[14] = read-out: matrix metalloproteinase-10 (MMP10), MMP10 (gene 4319); test: LTEA_HepaRG_MMP10: Life Technologies and Expression Analysis (LTEA) Assay for matrix metalloproteinase-10 (MMP10) using HepaRG (AID 2283517)
Method in brief: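 Gain or loss of MMP10 mRNA is fitted relative to the 0.5% DMSO vehicle. The human hepatic line HepaRG receives a 48-hour serum-free exposure, in duplicate, with a maximum concentration of 100 uM.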

[15] = read-out: MYC, MYC (gene 4609); test: LTEA_HepaRG_MYC: Life Technologies and Expression Analysis (LTEA) Assay for MYC using HepaRG (AID 2283518)
Method in brief: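 Differentiated HepaRG cells exposed 48 h in serum-free induction medium to 8 concentrations (top 100 uM, half-log steps; 0.5% DMSO), duplicate. MYC mRNA measured by Fluidigm qRT-PCR, normalized to ACTB, GAPDH, POLR2A; bidirectional fit versus DMSO.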

[16] = read-out: matrix metalloproteinase-3 (MMP3), MMP3 (gene 4314); test: LTEA_HepaRG_MMP3: Life Technologies and Expression Analysis (LTEA) Assay for matrix metalloproteinase-3 (MMP3) using HepaRG (AID 2283519)
Method in brief: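 HepaRG, human; 48 h dosing, 8 conc. (max 100 uM, half-log), duplicate, 0.5% DMSO. Readout: MMP3 transcript by Fluidigm TaqMan qRT-PCR, ACTB/GAPDH/POLR2A-normalised. Gain or loss fitted vs DMSO.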

[17] = read-out: Paternally Expressed 10 (PEG10), PEG10 (gene 23089); test: LTEA_HepaRG_PEG10: Life Technologies and Expression Analysis (LTEA) Assay for Paternally Expressed 10 (PEG10) using HepaRG (AID 2283520)
Method in brief: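 Differentiated HepaRG cells, plated 48 h then switched to serum-free induction medium, were exposed in duplicate for 48 h to eight half-log concentrations topping at 100 uM in 0.5% DMSO. PEG10 mRNA was quantified by TaqMan qRT-PCR, normalised to ACTB, GAPDH and POLR2A.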

[18] = read-out: Nuclear factor NF-kappa-B p105 subunit (Homo sapiens) (UniProt P19838); test: LTEA_HepaRG_NFKB1: Life Technologies and Expression Analysis (LTEA) Assay for Nuclear Factor Kappa B Subunit 1 (NFKB1) using HepaRG (AID 2283521)
Method in brief: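 HepaRG, 48 h exposure; 8-pt half-log series from 100 uM in 0.5% DMSO; duplicates. Readout: NFKB1 mRNA by qRT-PCR (Fluidigm arrays), housekeeping-normalized. Gain/loss fit vs DMSO baseline.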

[19] = read-out: Interleukin 6 (IL6), IL6 (gene 3569); test: LTEA_HepaRG_IL6: Life Technologies and Expression Analysis (LTEA) Assay for Interleukin 6 (IL6) using HepaRG (AID 2283509)
Method in brief: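 HepaRG, ~100,000 cells/well, 48 h pre-culture; serum-free induction medium; cmpd 8-pt half-log from 100 uM, 0.5% DMSO, duplicate, 48 h. Lysis in RLT, TaqMan qRT-PCR; gain or loss vs DMSO.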

[20] = read-out: Potassium channel subfamily K member 1 (KCNK1), KCNK1 (gene 3775); test: LTEA_HepaRG_KCNK1: Life Technologies and Expression Analysis (LTEA) Assay for Potassium channel subfamily K member 1 (KCNK1) using HepaRG (AID 2283511)
Method in brief: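 Gain or loss of KCNK1 mRNA is the read-out, quantified by qRT-PCR against three housekeeping genes after 48 h chemical treatment of human HepaRG liver cells. Concentrations ran from 100 uM downward in half-log steps, vehicle 0.5% DMSO.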

Measured: AC50

Sequence of Nuclear factor NF-kappa-B p105 subunit (Homo sapiens) (P19838 whole entry, looked up): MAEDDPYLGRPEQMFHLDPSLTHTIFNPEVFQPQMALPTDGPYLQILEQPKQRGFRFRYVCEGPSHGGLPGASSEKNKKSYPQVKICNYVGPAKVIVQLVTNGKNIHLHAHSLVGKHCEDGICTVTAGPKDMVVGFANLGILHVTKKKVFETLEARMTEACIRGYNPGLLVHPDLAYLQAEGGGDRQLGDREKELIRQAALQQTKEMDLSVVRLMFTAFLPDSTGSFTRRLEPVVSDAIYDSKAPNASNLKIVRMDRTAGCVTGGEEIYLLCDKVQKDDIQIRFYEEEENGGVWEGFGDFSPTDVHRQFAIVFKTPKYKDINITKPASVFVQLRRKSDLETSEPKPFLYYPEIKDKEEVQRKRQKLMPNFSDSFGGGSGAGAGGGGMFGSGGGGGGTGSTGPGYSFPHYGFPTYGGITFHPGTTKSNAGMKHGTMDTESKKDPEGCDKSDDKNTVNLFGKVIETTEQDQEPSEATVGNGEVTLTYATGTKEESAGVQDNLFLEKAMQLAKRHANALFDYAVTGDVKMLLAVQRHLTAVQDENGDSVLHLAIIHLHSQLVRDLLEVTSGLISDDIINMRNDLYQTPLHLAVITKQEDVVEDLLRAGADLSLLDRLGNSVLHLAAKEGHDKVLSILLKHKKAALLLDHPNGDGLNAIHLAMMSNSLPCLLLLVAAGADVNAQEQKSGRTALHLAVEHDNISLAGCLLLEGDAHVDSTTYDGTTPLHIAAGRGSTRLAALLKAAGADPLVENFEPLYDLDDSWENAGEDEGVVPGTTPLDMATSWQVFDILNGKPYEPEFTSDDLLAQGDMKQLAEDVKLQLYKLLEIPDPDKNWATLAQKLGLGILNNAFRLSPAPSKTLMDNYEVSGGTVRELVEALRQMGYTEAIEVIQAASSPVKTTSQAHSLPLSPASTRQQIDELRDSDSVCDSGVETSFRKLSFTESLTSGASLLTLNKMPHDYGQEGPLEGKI
Sequence of Hypoxia-inducible factor 1-alpha (Homo sapiens) (Q16665 whole entry, looked up): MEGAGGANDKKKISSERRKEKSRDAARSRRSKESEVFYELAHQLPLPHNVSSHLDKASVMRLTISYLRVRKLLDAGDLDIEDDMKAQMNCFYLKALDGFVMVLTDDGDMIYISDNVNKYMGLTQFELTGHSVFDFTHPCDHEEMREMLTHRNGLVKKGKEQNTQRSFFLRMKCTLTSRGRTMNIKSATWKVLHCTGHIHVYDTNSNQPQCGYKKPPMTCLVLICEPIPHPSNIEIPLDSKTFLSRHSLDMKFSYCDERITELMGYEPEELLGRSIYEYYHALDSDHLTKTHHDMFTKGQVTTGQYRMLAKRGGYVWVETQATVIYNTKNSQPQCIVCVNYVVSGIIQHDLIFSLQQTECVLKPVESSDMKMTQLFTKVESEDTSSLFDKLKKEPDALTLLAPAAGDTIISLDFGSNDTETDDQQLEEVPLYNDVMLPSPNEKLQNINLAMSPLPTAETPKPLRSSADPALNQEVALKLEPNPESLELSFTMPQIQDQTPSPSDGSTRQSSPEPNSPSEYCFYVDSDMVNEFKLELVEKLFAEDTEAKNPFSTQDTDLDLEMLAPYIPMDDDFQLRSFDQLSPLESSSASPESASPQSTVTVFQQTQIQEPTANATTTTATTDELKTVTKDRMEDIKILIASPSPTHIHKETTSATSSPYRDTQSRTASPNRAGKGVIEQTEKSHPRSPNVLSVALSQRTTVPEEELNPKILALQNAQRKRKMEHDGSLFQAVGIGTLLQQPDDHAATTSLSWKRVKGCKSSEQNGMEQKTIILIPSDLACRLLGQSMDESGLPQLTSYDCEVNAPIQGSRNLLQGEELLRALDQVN

CCCCCOC(=O)c1ccccc1C(=O)OCCCCC
not listed: [19] | [20]
inactive: all other assays above

O=Cc1ccco1
not listed: [19] | [20]
inactive: all other assays above

O=C(Nc1ccccc1)c1ccccc1I
active: [5] 19.1 µM | [7] 34.8 µM | [9] 22.6 µM | [11] 50 µM | [15] 41.6 µM | [17] 31.2 µM
not listed: [2] | [12] | [13]
inactive: all other assays above

C=CCc1ccc2c(c1)OCO2
not listed: [2] | [13]
inactive: all other assays above

CCC[CH2][Sn]([Cl])([CH2]CCC)[CH2]CCC
active: [1] 2.27 µM | [3] 1.24 µM | [4] 50 µM | [5] 4.72 µM | [7] 2.29 µM | [19] 2.73 µM | [8] 50 µM | [20] 2.85 µM | [9] 0.297 µM | [10] 3.32 µM | [11] 1.46 µM | [14] 1.73 µM | [16] 1.87 µM | [18] 9.07 µM
inactive: [6] | [15] | [17]

C[C@]12C=CC3=C4CCC(=O)C=C4CC[C@H]3[C@@H]1CC[C@@H]2O
active: [5] 55.6 µM | [13] 69.6 µM | [17] 0.805 µM
not listed: [11] | [12] | [19]
inactive: all other assays above

C1=Cc2cccc3cccc1c23
not listed: [2]
inactive: all other assays above

COP(=S)(OC)SCN1C(=O)c2ccccc2C1=O
not listed: [9] | [19] | [20]
inactive: all other assays above

CCCCCCCCCCCCCN1CC(C)OC(C)C1 (stereo not drawn)
not listed: [2] | [12] | [18]
inactive: all other assays above

CCCCCCCCOC(=O)c1ccc(C(=O)OCCCCCCCC)c(C(=O)OCCCCCCCC)c1
not listed: [7] | [12] | [13] | [15] | [19]
inactive: all other assays above

c1ccc2c(c1)oc1ccccc12
not listed: [2] | [13] | [19] | [20]
inactive: all other assays above

O=[N+]([O-])c1ccc(Oc2ccc(Cl)cc2Cl)cc1
active: [5] 50 µM | [7] 50 µM | [9] 41.1 µM | [15] 32.8 µM | [17] 50 µM
not listed: [2] | [19] | [20]
inactive: all other assays above

CCCCC(CC)COC(=O)c1ccc(C(=O)OCC(CC)CCCC)c(C(=O)OCC(CC)CCCC)c1 (stereo not drawn)
not listed: [2] | [20]
inactive: all other assays above

CCC12COCN1COC2
not listed: [2] | [12] | [19]
inactive: all other assays above

O=C(O)C1C2CCC(O2)C1C(=O)O (stereo not drawn)
active: [3] 72.6 µM | [5] 73.6 µM | [7] 93.3 µM | [8] 26.4 µM | [9] 50 µM | [10] 24.7 µM | [11] 82.6 µM | [16] 27.7 µM | [17] 85.7 µM
inactive: [1] | [4] | [6] | [15]

OCCCl
not listed: [2] | [12] | [13] | [18] | [19] | [20]
inactive: all other assays above

— PubChem BioAssay (EPA / NIEHS)
